# Measurements from PubChem BioAssay.
# Legend:
# [1] = system: Human papillomavirus type 1a protein E7 (residues 44-93); experiment: small molecules binding HPV E7 44-93 – biochemical, small-molecule microarray, residues 44-93, 635 nm fluorescence, primary screen (AID 1108); details: fluorescence 635 nm, higher = more signal;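 note: E7 fragment applied at 1 µg/mL in TBST for 1 h at 4 C; score combines spot fluorescence with its signal to noise ratio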
# [2] = hepatitis C replication reporter changes, two-sided – Huh7 cells, luciferase reporter, HCV replication inhibitor project, primary screen (AID 1109); details: Huh7 HCV replicon luciferase reporter, 48 h; higher = more signal;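 note: huh7 hepatoma cells harbouring a luciferase neomycin HCV replicon reporter; luciferase luminescence as measure of HCV replicon replication; test concentration not given here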
# [3] = molecular target: Left-right determination factor 2 (Homo sapiens) (UniProt O00292); experiment: small molecules binding LEFTY2 protein – biochemical, small-molecule microarray, 635 nm fluorescence scan, primary screen (AID 1110); details: higher = more signal
# [4] = molecular target: Calmodulin-1 (Homo sapiens) (UniProt P0DP23); experiment: small molecules binding calmodulin-1 with EGTA – biochemical, small-molecule microarray, Cy5-labelled CALM1, profiling panel (AID 1111); details: Cy5-CALM1 binding fluorescence, higher = more signal;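 note: labelled calmodulin applied in Tris saline Tween buffer holding calcium plus EGTA and DTT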
# [5] = molecular target: Calmodulin-1 (Homo sapiens) (UniProt P0DP23); experiment: small molecules binding Ca-loaded calmodulin-1 – biochemical, small-molecule microarray, Cy5-labelled CALM1, plus calcium, artefact control for SMM control-protein annotation, profiling panel (AID 1112); details: Cy5-CALM1 binding fluorescence, higher = more signal;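 note: score merges spot fluorescence with signal to noise from triplicate slides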
# [6] = probe aWnt5a binding to arrayed compounds – biochemical, biotinylated probe, 635/667 nm fluorescence, primary screen (AID 1113); details: small-molecule microarray, higher = more signal;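 note: score merges 667 nm fluorescence intensity with signal-to-noise per printed feature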
# [7] = probe aShh binding to arrayed compounds – biochemical, biotinylated probe, 635/667 nm fluorescence, primary screen (AID 1114); details: small-molecule microarray, higher = more signal;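 note: probe is biotin-labelled aShh protein from a stem cell growth factor screen; measures binding of labelled protein to compounds printed on the slide; score merges feature fluorescence at 667 nm with signal-to-noise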
# [8] = probe aNog binding to arrayed compounds – biochemical, biotinylated probe, 635/667 nm fluorescence, primary screen (AID 1115); details: small-molecule microarray, higher = more signal;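 note: probe is biotinylated aNog protein used at 0.15 µg/mL for 1 h at 4 C; z-score combines 667 nm fluorescence of each spot with its signal to noise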
# [9] = molecular target: Torsin-1A-interacting protein 1 (Homo sapiens) (UniProt Q5JTV8); experiment: compound microarray binding of lysate hLAP1 – cell lysate, small-molecule microarray, COS7 lysate, 635/667 nm fluorescence, primary screen (AID 1116); details: 635 nm fluorescence, higher = more signal
# [10] = molecular target: Alpha-bungarotoxin (Bungarus multicinctus) (UniProt P60615); experiment: compounds binding labelled alpha-BTX control protein – biochemical, small-molecule microarray, Alexa647 label, 635/667 nm fluorescence, artefact control for SMM control protein annotation, profiling panel (AID 1117); details: alpha-BTX-A647 binding fluorescence, higher = more signal
# Sequence of Alpha-bungarotoxin (Bungarus multicinctus) (P60615 whole entry, looked up): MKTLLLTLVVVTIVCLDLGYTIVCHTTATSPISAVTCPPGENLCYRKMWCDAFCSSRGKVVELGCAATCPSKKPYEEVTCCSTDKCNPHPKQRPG
# Sequence of Torsin-1A-interacting protein 1 (Homo sapiens) (Q5JTV8 whole entry, looked up): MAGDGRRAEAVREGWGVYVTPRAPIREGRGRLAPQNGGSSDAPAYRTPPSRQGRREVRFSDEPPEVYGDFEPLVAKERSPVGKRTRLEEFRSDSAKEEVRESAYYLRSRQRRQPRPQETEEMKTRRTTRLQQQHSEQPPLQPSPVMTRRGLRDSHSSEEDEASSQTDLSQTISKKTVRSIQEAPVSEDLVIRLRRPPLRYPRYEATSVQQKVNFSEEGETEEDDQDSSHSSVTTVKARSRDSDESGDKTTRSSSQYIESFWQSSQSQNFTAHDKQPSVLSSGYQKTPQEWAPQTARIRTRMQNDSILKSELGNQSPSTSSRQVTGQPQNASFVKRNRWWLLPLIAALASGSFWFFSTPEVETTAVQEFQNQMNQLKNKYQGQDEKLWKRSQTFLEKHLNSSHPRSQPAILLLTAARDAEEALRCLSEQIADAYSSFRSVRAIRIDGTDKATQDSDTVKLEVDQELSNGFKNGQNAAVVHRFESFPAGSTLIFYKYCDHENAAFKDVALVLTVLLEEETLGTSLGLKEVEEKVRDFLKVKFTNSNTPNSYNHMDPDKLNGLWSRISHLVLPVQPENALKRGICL
# Sequence of Left-right determination factor 2 (Homo sapiens) (O00292 whole entry, looked up): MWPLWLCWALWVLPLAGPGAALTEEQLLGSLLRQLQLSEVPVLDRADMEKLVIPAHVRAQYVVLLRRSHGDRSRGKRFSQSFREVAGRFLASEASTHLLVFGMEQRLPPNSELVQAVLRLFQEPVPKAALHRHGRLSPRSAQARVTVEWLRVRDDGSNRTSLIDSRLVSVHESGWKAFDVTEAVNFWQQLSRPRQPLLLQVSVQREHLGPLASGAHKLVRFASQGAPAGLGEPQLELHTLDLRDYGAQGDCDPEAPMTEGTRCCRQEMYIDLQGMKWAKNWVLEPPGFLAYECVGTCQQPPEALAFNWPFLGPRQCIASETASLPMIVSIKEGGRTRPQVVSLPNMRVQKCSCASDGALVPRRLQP
smiles,measurement,setting,value
CCOC(=O)[C@H](CC(C)C)NC(=O)CCC1CC(OC(=O)NCc2ccc3c(c2)OCO3)CC2(CCCC(COC(=O)NCCc3ccc(Cl)cc3)O2)O1 (stereo not given in full),composite z-score,[1],0.838
same,z-score,[2],0.225
same,composite z-score,[3],0.582
same,composite z-score,[4],-0.131
same,composite z-score,[5],-0.572
same,composite z-score,[6],-0.0556
same,composite z-score,[7],-0.283
same,composite z-score,[8],-0.363
same,composite z-score,[9],0.426
same,composite z-score,[10],0.983
COc1ccc(-c2cnnc(CCCn3ccnc3-c3ccccc3)n2)cc1,composite z-score,[1],0.412
same,z-score,[2],-2.57
same,composite z-score,[3],0.774
same,composite z-score,[4],0.212
same,composite z-score,[5],-0.686
same,composite z-score,[6],-0.103
same,composite z-score,[7],-0.0769
same,composite z-score,[8],-0.395
same,composite z-score,[9],0.917
same,composite z-score,[10],0.587
O=C1[C@H]2[C@H]3[C@H](O)[C@H](O)CC(=NO[C@@H]4O[C@H](CO)[C@@H](O)[C@H](O)[C@H]4O)[C@@H]3CC[C@H]2C(=O)N1C1CCCCC1,composite z-score,[1],0.578
same,z-score,[2],-0.0851
same,composite z-score,[3],0.616
same,composite z-score,[4],0.159
same,composite z-score,[5],-0.616
same,composite z-score,[6],0.0101
same,composite z-score,[7],-0.0593
same,composite z-score,[8],-0.198
same,composite z-score,[9],0.0912
same,composite z-score,[10],0.0069
CC(C)CON=C1C[C@@H](O)[C@@H](O)[C@@H]2[C@@H]3C(=O)N(Cc4ccc5c(c4)OCO5)C(=O)[C@@H]3CC[C@@H]12,composite z-score,[1],0.44
same,z-score,[2],0.081
same,composite z-score,[3],-0.119
same,composite z-score,[4],0.349
same,composite z-score,[5],-0.311
same,composite z-score,[6],-0.0279
same,composite z-score,[7],-0.0769
same,composite z-score,[8],-0.103
same,composite z-score,[9],0.086
same,composite z-score,[10],0.748
CC(C)(C)N1C(=O)[C@H]2[C@H]3[C@H](O)[C@H](O)CC(=NOC[C@@H](O)COCc4ccco4)[C@H]3CC[C@H]2C1=O,composite z-score,[1],0.39
same,z-score,[2],0.61
same,composite z-score,[3],-0.203
same,composite z-score,[4],-0.0051
same,composite z-score,[5],-0.333
same,composite z-score,[6],-0.147
same,composite z-score,[7],-0.0471
same,composite z-score,[8],0.0868
same,composite z-score,[9],0.706
same,composite z-score,[10],1.15
COC(=O)[C@H](C)NC(=O)CCC1CC(OC(=O)NCc2cccc3ccccc23)CC2(CCCC(COC(=O)NCc3ccccc3)O2)O1 (stereo not given in full),composite z-score,[1],1.15
same,z-score,[2],-0.922
same,composite z-score,[3],0.648
same,composite z-score,[4],0.426
same,composite z-score,[5],-0.543
same,composite z-score,[6],-0.0721
same,composite z-score,[7],-0.206
same,composite z-score,[8],-0.495
same,composite z-score,[9],0.177
same,composite z-score,[10],0.389
CC(=O)OC[C@H]1O[C@H](CC=NOC[C@@H](O)COCc2ccco2)C=C[C@@H]1OC(C)=O,composite z-score,[1],-0.646
same,z-score,[2],0.586
same,composite z-score,[3],0.898
same,composite z-score,[4],-1.18
same,composite z-score,[5],-2.22
same,composite z-score,[6],-0.102
same,composite z-score,[7],-0.356
same,composite z-score,[8],-0.498
same,composite z-score,[9],1.58
same,composite z-score,[10],-0.663
O=C1[C@H]2CCn3c(=O)n(Cc4cc5c(cc4Cl)OCO5)c(=O)n3[C@H]2[C@H](O)[C@@H]2O[C@H]12,composite z-score,[1],-0.552
same,z-score,[2],-1.94
same,composite z-score,[3],0.269
same,composite z-score,[4],-0.806
same,composite z-score,[5],-0.697
same,composite z-score,[6],-0.295
same,composite z-score,[7],-0.237
same,composite z-score,[8],-0.492
same,composite z-score,[9],0.054
same,composite z-score,[10],0.389
O=C1C[C@H](c2ccccc2)[C@H](c2ccc(Br)cc2)O1,composite z-score,[1],0.12
same,z-score,[2],0.588
same,composite z-score,[3],0.603
same,composite z-score,[4],-0.649
same,composite z-score,[5],-0.447
same,composite z-score,[6],-0.129
same,composite z-score,[7],-0.138
same,composite z-score,[8],-0.35
same,composite z-score,[9],-0.264
same,composite z-score,[10],0.239
OC[C@H]1O[C@H](C#Cc2ccccc2)C=C[C@@H]1O,composite z-score,[1],0.0191
same,z-score,[2],-0.125
same,composite z-score,[3],0.484
same,composite z-score,[4],-0.12
same,composite z-score,[5],-0.644
same,composite z-score,[6],0.0251
same,composite z-score,[7],0.0141
same,composite z-score,[8],-0.0125
same,composite z-score,[9],-0.0177
same,composite z-score,[10],0.42
C[C@@H]1C=CCC(=O)OC[C@H](C)C(=O)N[C@@H](Cc2ccccc2)C(=O)OC1,composite z-score,[1],-0.118
same,z-score,[2],0.962
same,composite z-score,[3],0.786
same,composite z-score,[4],-0.273
same,composite z-score,[5],-0.62
same,composite z-score,[6],-0.118
same,composite z-score,[7],-0.414
same,composite z-score,[8],-0.17
same,composite z-score,[9],-0.232
same,composite z-score,[10],-0.0092
CC(C)[C@@H](OCc1ccccc1)[C@H](C)C=NO[C@@H](C)c1cn([C@H](CO)Cc2ccccc2)nn1,composite z-score,[1],0.402
same,z-score,[2],-1.87
same,composite z-score,[3],0.277
same,composite z-score,[4],-0.38
same,composite z-score,[5],-0.281
same,composite z-score,[6],-0.135
same,composite z-score,[7],-0.273
same,composite z-score,[8],0.0715
same,composite z-score,[9],0.217
same,composite z-score,[10],-0.0804
COC(=O)[C@@H]1CC[C@H](C)[C@@H](c2ccc(Br)cc2)N1C[C@H](O)CN=[N+]=[N-],composite z-score,[1],0.0343
same,z-score,[2],-0.0104
same,composite z-score,[3],0.346
same,composite z-score,[4],0.0364
same,composite z-score,[5],0.123
same,composite z-score,[6],0.14
same,composite z-score,[7],-0.0243
same,composite z-score,[8],-0.183
same,composite z-score,[9],-0.133
same,composite z-score,[10],0.426
C=C(C)C(=O)OC[C@H]1CN2[C@@H](CC[C@@H](C)[C@@H]2c2ccc(Br)cc2)C(=O)O1,composite z-score,[1],0.33
same,z-score,[2],1.25
same,composite z-score,[3],0.373
same,composite z-score,[4],-0.562
same,composite z-score,[5],-0.395
same,composite z-score,[6],-0.178
same,composite z-score,[7],-0.0553
same,composite z-score,[8],-0.353
same,composite z-score,[9],-0.273
same,composite z-score,[10],0.534
CCOC(=O)CCN1C(=O)[C@H]2[C@H]3[C@H](O)[C@H](O)CC(=NOCC(C)C)[C@@H]3CC[C@H]2C1=O,composite z-score,[1],-0.998
same,z-score,[2],-0.488
same,composite z-score,[3],1.01
same,composite z-score,[4],-1.92
same,composite z-score,[5],-1.74
same,composite z-score,[6],-0.284
same,composite z-score,[7],-0.0471
same,composite z-score,[8],-0.255
same,composite z-score,[9],-0.202
same,composite z-score,[10],-0.799
CC(=O)OC[C@H]1O[C@@H](ON=C2[C@H]3CCn4c(=O)n(-c5ccccc5)c(=O)n4[C@H]3[C@H](O)[C@@H]3O[C@H]23)[C@H](OC(C)=O)[C@@H](OC(C)=O)[C@@H]1OC(C)=O,composite z-score,[1],1.08
same,z-score,[2],-3.07
same,composite z-score,[3],0.664
same,composite z-score,[4],-0.0898
same,composite z-score,[5],-0.268
same,composite z-score,[6],-0.101
same,composite z-score,[7],0.0902
same,composite z-score,[8],-0.0563
same,composite z-score,[9],0.479
same,composite z-score,[10],0.393
CC(=O)OC[C@H]1O[C@H](CC=NOC[C@@H](O)[C@H]2O[C@@H]3OC(C)(C)O[C@@H]3[C@H]2O)C=C[C@@H]1OC(C)=O,composite z-score,[1],0.836
same,z-score,[2],-0.041
same,composite z-score,[3],0.439
same,composite z-score,[4],0.699
same,composite z-score,[5],0.249
same,composite z-score,[6],-0.0735
same,composite z-score,[7],0.179
same,composite z-score,[8],-0.189
same,composite z-score,[9],0.51
same,composite z-score,[10],1.32
CCOC(=O)[C@H](Cc1ccccc1)NC(=O)CCC1CC(OC(=O)NCc2cccc3ccccc23)CC2(CCCC(COC(=O)NCCc3ccccc3OC)O2)O1 (stereo not given in full),composite z-score,[1],0.881
same,z-score,[2],-1.06
same,composite z-score,[3],0.584
same,composite z-score,[4],0.38
same,composite z-score,[5],-0.298
same,composite z-score,[6],-0.195
same,composite z-score,[7],0.191
same,composite z-score,[8],-0.138
same,composite z-score,[9],0.135
same,composite z-score,[10],0.635
